Measurements reported in PubChem BioAssay (Tox21).
Inconclusive results are not listed. Where a call stands in place of a potency, no number is given. Unmarked numbers belong to inactive results. Activity calls are given as the source filed them. Calls follow the shape of the full dose curve.

Assay: Nuclear factor erythroid 2-related factor 2/antioxidant responsive element (Nrf2/ARE) small molecule agonists: luciferase reporter gene qHTS assay in human keratinocytes (AID 1919969); also: nearly all actives have a fitted effect of over 35% in size
Potency is read from the fitted curve at half-maximal effect.

Compound	Potency	activity, positive = activation
CCCCCCCC[Si](OCC)(OCC)OCC	inactive	–
C/C=C/C=C/CCCCCCCO	68.6 µM (active)	–
CCCCCCCC/C=C\CCCCCCCCCCCC(=O)O	inactive	–
COC(=O)c1ccc(I)cc1S(=O)(=O)NC(=O)Nc1nc(C)nc(OC)n1	inactive	–
CN(C)C(=O)CNC(=O)Cc1ccccc1	inactive	–
C=C(C)C(=O)OCC1CCCO1 (stereo not given)	inactive	–
Clc1cc(Cl)cc(Cl)c1	inactive	–
COc1c(Br)cc(Br)c(C)c1Br	inactive	–
Nc1ccccc1O	47.9 µM (active)	–
OC[C@@H](O)[C@@H](O)CO	inactive	–
CCC1CO1 (stereo not given)	inactive	–
O=c1[nH]sc2cc(Cl)ccc12	13.3 µM (active)	–
CC(C)c1ccc(C(=O)N=C(N)N)cc1S(C)(=O)=O	inactive	–
O=C(O)Cn1c(C(=O)Nc2nc(-c3ccccc3Cl)cs2)cc2ccccc21	15 µM (active)	–
CCCCCCCCCCCCCCBr	inactive	–
CC(C)C[C@@H](N)C(=O)O	–	-3.08% [at 19 µM]
COc1ccccc1N1CCN(CC(O)COc2cc(OC)c(OC)c(OC)c2)CC1 (stereo not given)	inactive	–
Cc1cccc(C)c1C	inactive	–

Compound	Potency	activity, positive = activation
COc1ccc2sc(C(=O)Nc3nnn[nH]3)c(OC(C)C)c2c1	24.2 µM (active)	–
c1ccc(CCNc2nc(-c3ccccc3)cs2)cc1	0.596 µM (active)	–
C=C(C)c1ccccc1	inactive	–
Cc1cc(S(=O)(=O)O)ccc1N=Nc1c(O)ccc2ccccc12	inactive	–
CC(C)Nc1nc(N)nc(Cl)n1	inactive	–
COc1cccc(O)c1O	28.4 µM (active)	–
O=C(Nc1cccc2c(=O)cc(-c3nn[nH]n3)oc12)c1ccc(OCCCCc2ccccc2)cc1	inactive	–
O=C1CCCCO1	inactive	–
CCCNC(C)C(=O)Nc1ccccc1C (stereo not given)	inactive	–
Nc1ccc(S(=O)(=O)O)c(N)c1	inactive	–
O=C(OOC(=O)c1ccccc1)c1ccccc1	inactive	–
O=C(OCCCCCOC(=O)c1ccccc1)c1ccccc1	inactive	–
O[C@@H]1CO[C@H]2[C@@H]1OC[C@@H]2O	inactive	–
COC(=O)c1cc(C(=O)OC)cc(S(=O)(=O)O)c1	inactive	–
CCOC(=O)CC	inactive	–
CCCCCCCCCOC(C)=O	inactive	–
O=C(NCC1CN(c2ccc(N3CCOCC3=O)cc2)C(=O)O1)c1ccc(Cl)s1 (stereo not given)	inactive	–
